# Laboratory results reported in PubChem BioAssay (NCATS).
# Records with an inconclusive call do not appear. A number with no mark means an inactive call. The source made the active and inactive calls. The call rests on the fitted dose curve; in most records, active means well fitted cell-killing curve with a large enough effect; inconclusive means small, poorly fitted or top-dose-only effect, or effect the other way; inactive means no such curve, though single readings can be large or run the other way.
# Experiment: Quantitative High-Throughput drug screen in 47 multiple myeloma cell lines against the NCATS MIPE library collection: KMS27_JCRB cell viability assay (AID 1918970); further: nearly all actives have a fitted effect of over 30% in size
# Conditions: KMS27 myeloma cells, CellTiter-Glo ATP viability, 48 h; viability (% of DMSO): at 45.8 µM (top of the series)
# In short: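 Myeloma cells (500 per well) were exposed to MIPE 4.0 compounds for 48 h at 37 °C, 5% CO2; viability was read as ATP luminescence with CellTiter-Glo, normalized to DMSO-only (100%) and media-only (0%) wells.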
# Potency means the concentration at half of the fitted maximal effect.
SMILES,viability (% of DMSO),Potency
CC(C)=CCCC(C)=CCCC(C)=CCCC(C)=CCCC(C)=CCCC(C)=CCCC(C)=CCCC(C)=CCCC(C)=CCO,132%,
C=CCc1cccc(C=NNC(=O)CN2CCN(Cc3ccccc3)CC2)c1O,,5.26 µM (active)
O=C(NC[C@H](O)CO)c1ccncc1Nc1ccc(I)cc1F,,1.48 µM (active)
C[C@@H]1[C@H](C)CC[C@]2(C(=O)O)CC[C@]3(C)C(=CC[C@@H]4[C@@]5(C)CC[C@H](O)C(C)(C)[C@H]5CC[C@]43C)[C@@H]12,136% [at 92.2 µM],
CNC(=O)c1cc(COc2nnc(Nc3ccc(Cl)cc3)c3ccoc23)ccn1,141%,
CC[C@H]1OC(=O)[C@H](C)[C@@H](O[C@H]2C[C@@](C)(OC)[C@@H](O)[C@H](C)O2)[C@H](C)[C@@H](O[C@@H]2O[C@H](C)C[C@H](N(C)C)[C@H]2O)[C@](C)(O)C[C@H](C)C(=NOCOCCOC)[C@H](C)[C@@H](O)[C@]1(C)O,118%,
COc1ccc(-c2cc(=O)c3c(O)cc(O[C@@H]4O[C@H](CO[C@@H]5O[C@@H](C)[C@H](O)[C@@H](O)[C@@H]5O)[C@@H](O)[C@H](O)[C@@H]4O)cc3o2)cc1O,131%,
CN[C@@H](C)[C@H]1[C@H](O)C[C@@]2(C)[C@@H]3CC[C@H]4C(C)(C)[C@@H](NC)CC[C@@]45C[C@@]35CC[C@]12C,89.5%,
CC1C(=O)OC2C(O)C34C5CC(C(C)(C)C)C36C(OC(=O)C6O)OC4(C(=O)O5)C12O (centres undefined),121%,
Oc1cc(O)cc(C=Cc2ccc(O)c(O)c2)c1,,18.7 µM (active)
Nc1ncnc2c1c(-c1cccc(OCc3ccccc3)c1)cn2C1CC(CN2CCC2)C1 (centres undefined),,1.87 µM (active)
C=C[C@@H]1CN2CCC1C[C@@H]2C(O)c1ccnc2ccc(OC)cc12 (some centres undefined),108%,
COc1cc2ncn(-c3cc(OCc4ccccc4S(C)(=O)=O)c(C#N)s3)c2cc1OC,120%,
CN[C@H]1[C@@H](O[C@@H]2[C@H](O[C@@H]3[C@@H](O)[C@@H](O)[C@@H](N=C(N)N)[C@@H](O)[C@@H]3N=C(N)N)O[C@H](C)[C@@]2(O)C=O)O[C@@H](CO)[C@@H](O)[C@H]1O,119% [at 15.3 µM],
